In PubChem BioAssay AID1259417 (TB Discovery Research, Infectious Disease Research Institute, 2018):
About 760 (69%) of roughly 1,100 compounds were called active. No rule for the calls is given here. So high a share suggests a set chosen from earlier hits. The list shows a part of the results.

Test: M. tuberculosis growth inhibition, HTS (AID 1259417);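 also: bacteria grown with compound for 5 days at 37 °C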
Conditions: stronger effect = higher value, concentration not given here
[1] = M. tuberculosis DsRed fluorescence growth inhibition
[2] = M. tuberculosis growth inhibition

Compound	inhibition [1]	inhibition [2]
Cc1ccc(Nc2nc(NCc3ccco3)c3ccccc3n2)cc1	69% (active)	45.4%
Cc1ccn2c(-c3csc(Nc4ccccn4)n3)c(C)nc2c1	98.9% (active)	100%
CCOc1ccc(-c2nnc(SCC(=O)Nc3cc(C)on3)o2)cc1	-1.63% (active)	32.7%
CCCCOc1cccc(C(=O)Nc2nnc(-c3ccc(C)cc3C)o2)c1	92.2% (active)	77.5%
Cc1ccc(-c2nnc(NC(=O)C3CC3)o2)c(C)c1	49.6% (active)	76.4%
COc1ccc(CCNc2cc(C)nc3c(-c4ccccc4)c(C)nn23)cc1OC	98.5% (active)	98.9%
Cc1cccc(OCC(O)CN2CCN(CCN3C(=O)c4cccc5cccc(c45)C3=O)CC2)c1C (stereo unspecified)	3.21% (inactive)	-19.3%
CCN(CC)c1ccc(NC(=S)NCCc2ccc(OC)c(OC)c2)cc1	91.5% (active)	100%
COc1cc(NC(=O)CC23CC4CC(CC(C4)C2)C3)ccc1NC(=O)c1ccco1	-10.9% (inactive)	-3.8%
O=C(OCC#CCSc1nc2ccccc2o1)c1ccco1	59.9% (active)	68.2%
COc1ccccc1-c1cnn2c(Nc3cccc(Cl)c3)cc(C)nc12	32.5% (active)	72.2%
O=C(C=Cc1cccs1)N(CCCn1ccnc1)c1nc2ccccc2s1	98.3% (active)	99.1%
COC(=O)COc1ccc(NC(=O)c2ccccc2C)cc1	83.1% (active)	93.5%
O=C(Nc1ccccc1Br)c1ccc([N+](=O)[O-])o1	64% (active)	42.2%
CCOC(=O)c1c(CSc2ccccc2)n(-c2ccccc2)c2ccc(O)c(CN(C)C)c12	92.7% (active)	91.9%
O=C(Oc1cccc2cccnc12)c1cc2ccccc2oc1=O	99.2% (active)	100%
O=C(OCC#CCSc1nnc(-c2ccc(Br)cc2)o1)c1cccs1	33.6% (active)	31.6%
CCOC(=O)c1cnc(-n2nc(C)cc2C)nc1NCCc1ccccc1	101% (active)	101%
O=C(NC1CCCCC1)N1CCN(Cc2ccc3c(c2)OCO3)CC1	99.4% (active)	100%
CCOC(=O)CSc1nnc(-c2ccc([N+](=O)[O-])cc2)o1	95.7% (active)	95.6%
COc1c2ccoc2nc2c(OC)cccc12	98.6% (active)	99.6%

Compound	inhibition [1]	inhibition [2]
Cc1cc(OCCCCn2ccnc2)cc(C(C)C)c1	100% (active)	100%
COc1ccccc1C(=O)Nc1nnc(-c2cc(C)ccc2C)o1	-3.37% (inactive)	-7.24%
Cc1nn(-c2nc3ccccc3[nH]2)c(N)c1-c1ccccc1	50.6% (active)	84.2%
CC(=O)Oc1cccc2ccc(C=Cc3cccc(Br)c3)nc12	87.4% (active)	84%
O=[N+]([O-])c1ccc(/C=N/n2c(CO)nc3ccccc32)s1	96.6% (active)	97.7%
COc1ccc2nc(C)c3cc(C)oc3c2c1	99.8% (active)	99.6%
Cc1ccc(NC(=O)CC2COc3ccccc3O2)cc1Cl (stereo unspecified)	2.96% (inactive)	-10.1%
CC1=NN(C(=O)c2ccccc2)C(O)(c2ccncc2)C1 (stereo unspecified)	97.7% (active)	94.3%
O=C(Nc1ccc(Cl)cc1C(F)(F)F)c1ccc([N+](=O)[O-])o1	60.7% (active)	58.1%
O=C(CCOc1ccccc1)Nc1nnc(-c2cc(Cl)ccc2Cl)o1	1.59% (inactive)	-1.65%
c1ccc(CNc2nc(N3CCN(Cc4ccccc4)CC3)nc3ccccc23)cc1	-2.6% (inactive)	-0.535%
O=S(Cc1ccccc1)c1nc2ccccc2s1 (stereo unspecified)	51.3% (active)	74.9%
O=C(C[n+]1cc(-c2ccc(Cl)c(Cl)c2)n2c1CCC2)N1c2ccccc2Sc2ccccc21	37.7% (active)	43.1%
COc1cc2c(cc1NC(=O)Nc1ccc(Cl)cc1)oc1ccccc12	0.315% (inactive)	-15.8%
Cc1cc(Cl)ccc1NC(=O)CCc1ccc(S(=O)(=O)NC(C)C)cc1	94.8% (active)	83.1%
Oc1ccc(Br)cc1C1=NNC(c2ccc(F)cc2)C1 (stereo unspecified)	99.5% (active)	100%
CCOC(=O)C(C#N)=Cc1ccc(-c2ccc(F)cc2)o1	2.37% (active)	87.5%
CC(C)(C)c1ccc(C(=O)Nc2nnc(-c3ccncc3)o2)cc1	64.6% (active)	77.1%
Cc1ccc(NC(=O)C(C)NS(=O)(=O)c2ccc(Cl)cc2)cc1Cl (stereo unspecified)	2.64% (inactive)	-8.36%
[O-][n+]1onc2c3cc(-c4ccccc4)nnc3ccc21	80.6% (active)	96.7%
O=C1c2cccc3cccc(c23)C(=O)N1CCN1CCN(CC(O)COc2ccccc2Cl)CC1 (stereo unspecified)	-4.11% (inactive)	-8.38%

Compound	inhibition [1]	inhibition [2]
CCOC(=O)CCc1c(C)c(C#N)c2[nH]c3ccccc3n2c1=O	98.3% (active)	96.2%
COC(=O)c1ccc(NC(=O)CSc2nc(-c3cccc(C)c3)ns2)cc1	15.3% (active)	38.3%
COC(=O)c1ccc(NC(=O)CSc2nc(-c3ccccc3C)ns2)cc1	15.6% (active)	32.6%
COC(=O)CSc1ccc2c(N)c(C(=O)OC)sc2c1	43.5% (active)	77.1%
CC(C)c1ccc(-c2csc(NC(=O)c3ccc4c(c3)OCCO4)n2)cc1	-4.25% (inactive)	-26.1%
CCCOC(=O)CSc1nnc(-c2cc(OC)c(OC)c(OC)c2)o1	71.2% (active)	87.3%
CCOC(=O)c1cc(-c2csc(COc3ccccc3Cl)n2)on1	98.1% (active)	98.8%
Cc1cc(-c2csc(Nc3ccc(S(N)(=O)=O)cc3)n2)ccc1F	12% (inactive)	9.99%
COc1ccc(-c2nsc(SCC(=O)NCC3CCCO3)n2)cc1 (stereo unspecified)	95.7% (active)	76.1%
NC(CC(=O)c1ccc(Cl)cc1Cl)C(Cl)(Cl)Cl (stereo unspecified)	99.7% (active)	99.4%
O=C(c1ccco1)N(CCCn1ccnc1)c1nc2ccc(Br)cc2s1	98.9% (active)	98.4%
Cn1nc([N+](=O)[O-])nc1Oc1ccc(C(C)(C)C)cc1	96.8% (active)	94.8%
Cc1cc(C)cc(Nc2cc(C)nc3c(-c4ccccc4)cnn23)c1	5.66% (inactive)	21.5%
CCC(C)NCCOc1ccc(C(C)(C)c2ccccc2)cc1 (stereo unspecified)	98% (active)	94.4%
O=C(NCCc1ccc(Cl)cc1)c1ccc(CNc2c(N3CCOCC3)c(=O)c2=O)cc1	96% (active)	88.6%
CC1CCN(C(=O)COC(=O)c2cc3ccccc3cc2O)CC1	75.2% (active)	96%
COC(=O)CSc1nc(N2CCCCC2)c2c(c1C#N)CCCC2	26.1% (active)	78.9%
CCOC(=O)c1c(NC(=O)c2cccc([N+](=O)[O-])c2)sc(CC)c1-c1ccccc1	4.19% (inactive)	-29.7%
Cc1ccccc1OC(=O)c1sc2ccccc2c1Cl	25.5% (active)	64.7%
O=C(Oc1ccccc1)c1cccc2cccnc12	99.7% (active)	101%
COc1ccc(Nc2nc(-c3ccccn3)cs2)c(OC)c1	92.1% (active)	83.9%
